Activity calls are given as the source filed them.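 How the source made its calls: active means average half-effect concentration of 10 µM or less in every one of the four cell panels; inactive means the rest.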
These compounds were tested on H9c2 (assay: protection of cardiomyocytes from stress damage, SAR follow-up, cell-based, panel, H9c2 and HL-1, H2O2, 2-deoxyglucose, ATP luminescence (AID 651642)). Settings: H9c2/HL-1 cardiomyocyte 2-deoxyglucose damage, mean of runs, with 2-deoxyglucose.

Structure (SMILES) | outcome
COc1ccc2c(c1OC)C(=O)N1c3ccccc3C(=O)N(Cc3ccc(C)cc3)C21 (configuration not stated) | inactive
COc1ccc2c(c1OC)C(=O)N1c3ccccc3C(=O)N(Cc3c(Cl)cccc3Cl)C21 (configuration not stated) | inactive
CCOC(=O)c1cccc(NC(=O)CNC(=O)c2cc(-c3cc(OC)c(OC)c(OC)c3)nc3c(Cl)cccc23)c1 | inactive
COc1cccc(CNC(=O)CNC(=O)c2cc(-c3cc(OC)c(OC)c(OC)c3)nc3ccccc23)c1 | inactive
CCOC(=O)c1cccc(NC(=O)c2cc(-c3cc(OC)c(OC)c(OC)c3)nc3ccccc23)c1 | inactive
COC(=O)CNC(=O)c1cccc(NC(=O)c2cc(-c3cc(OC)c(OC)c(OC)c3)nc3ccccc23)c1 | active
COc1ccccc1CN1C(=O)c2ccccc2N2C(=O)c3c(ccc(OC)c3OC)C12 (configuration not stated) | inactive
COc1cc(-c2cc(C(=O)NCC(=O)Nc3ccc(C(C)=O)cc3)c3cc(F)ccc3n2)cc(OC)c1OC | inactive
COc1cc(-c2cc(C(=O)Nc3cccc(C(N)=O)c3)c3ccccc3n2)cc(OC)c1OC | inactive
COc1ccc2c(c1OC)C(=O)N1c3ccccc3C(=O)N(Cc3ccc(C)cc3C)C21 (configuration not stated) | inactive
COc1ccc2c(c1OC)C(=O)N1c3ccccc3C(=O)N(Cc3ccccc3Br)C21 (configuration not stated) | inactive
COc1cc(-c2cc(C(=O)Nc3cccc(C(C)=O)c3)c3cc(Br)ccc3n2)cc(OC)c1OC | inactive
COc1cc(-c2cc(C(=O)Nc3cccc(C(=O)O)c3)c3ccccc3n2)cc(OC)c1OC | inactive
CCOC(=O)c1cccc(NC(=O)CNC(=O)c2cc(-c3cc(OC)c(OC)c(OC)c3)nc3ccc(C)cc23)c1 | active
CCOC(=O)c1cccc(NC(=O)c2cc(-c3cc(OC)c(OC)c(OC)c3)nc3cc(Cl)ccc23)c1 | inactive
COc1cc(-c2cc(C(=O)NCC(=O)Nc3cccc(C(C)=O)c3)c3cccc(Cl)c3n2)cc(OC)c1OC | inactive

Structure (SMILES) | outcome
COc1cc(-c2cc(C(=O)Nc3cccc(-c4nn[nH]n4)c3)c3ccccc3n2)cc(OC)c1OC | inactive
COc1ccc2nc(-c3cc(OC)c(OC)c(OC)c3)cc(C(=O)Nc3cccc(C(C)=O)c3)c2c1 | inactive
CCNC(=O)c1cccc(NC(=O)c2cc(-c3cc(OC)c(OC)c(OC)c3)nc3ccccc23)c1 | inactive
COc1cc(-c2cc(C(=O)Nc3cccc(C(C)=O)c3)c3cccc(Cl)c3n2)cc(OC)c1OC | inactive
COc1cc(-c2cc(C(=O)NCC(=O)O)c3ccccc3n2)cc(OC)c1OC | inactive
COc1cc(-c2cc(C(=O)Nc3cccc(C(C)=O)c3)c3cc(F)ccc3n2)cc(OC)c1OC | inactive
COc1cc(-c2cc(C(=O)NCC(=O)Nc3ccc(C(C)=O)cc3)c3cc(C)ccc3n2)cc(OC)c1OC | active
CCOC(=O)c1cccc(NC(=O)c2cc(-c3cc(OC)c(OC)c(OC)c3)nc3ccc(Cl)cc23)c1 | inactive
COc1cc(-c2cc(C(=O)Nc3cccc(C#N)c3)c3ccccc3n2)cc(OC)c1OC | inactive
COc1cc(-c2cc(C(=O)Nc3cccc(C(C)=O)c3)c3ccccc3n2)cc(OC)c1OC | inactive
CCOC(=O)c1cccc(NC(=O)c2cc(-c3cc(OC)c(OC)c(OC)c3)nc3ccc(OC)cc23)c1 | inactive
COc1cc(-c2cc(C(=O)Nc3cccc(C(=O)Nc4ccccc4)c3)c3ccccc3n2)cc(OC)c1OC | active
COc1ccc2c(c1OC)C(=O)N1c3ccccc3C(=O)N(Cc3ccccn3)C21 (configuration not stated) | inactive
COc1cc(-c2cc(C(=O)NCC(=O)Nc3ccc(C(C)=O)cc3)c3ccccc3n2)cc(OC)c1OC | inactive
COc1ccc2c(c1OC)C(=O)N1c3ccccc3C(=O)N(Cc3cccc(C)c3)C21 (configuration not stated) | inactive
COc1cc(-c2cc(C(=O)Nc3cccc(C(=O)NC4CC4)c3)c3ccccc3n2)cc(OC)c1OC | inactive
